PubChem BioAssay AID624354 (Sanford-Burnham Center for Chemical Genomics, 2012)
“And” between values parts separate entries of the source, which are not always exact repeats. Equal entries are not always repeated. In all, about 360,000 compounds went through this assay and about 3,800 (1.1%) were called active. Many of the other results were omitted from the sample, so actives are more common in it than they were. Values without a mark were called inactive.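 The calls were made as follows: active = compounds causing at least 50% loss of cell viability in the single-dose screen, relative to plate controls; inactive = the rest.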

Experiment: TRAIL-exposed caspase-8 expressing cell killing – NB7+C8 cells, ATPlite luminescence, TRAIL sensitizer project, primary screen (AID 624354)
Details: at 10 µM, hits give high values

Compound	inhibition (viability loss, TRAIL sensitization)
CCOc1ccc(-c2cc(C)[n+](CCN(CC)CC)c(-c3ccc(OCC)cc3)c2)cc1	64.8% (active)
CC1CNCCN1c1ccc(Cl)cc1 (stereo not given)	-10.4%
Cc1cc2ccccn2c1C(C[N+](=O)[O-])c1c(F)cccc1Cl (stereo not given)	-0.261%
CN1C2C=C(N(C(=O)c3ccc(Cl)cc3)c3ccccc3)CC1CC2 (stereo not given)	-8.37%
C/C(=N/O)c1ccc2ccc3ccccc3c2c1	0.44%
CCOC(=O)[C@]12Cc3cc(OC)ccc3[C@H]1N(C(C)C)C(=O)c1ccccc12	39.4%
CN(C)C(=O)Oc1cc(OC(=O)N(C)C)cc(C(O)CNC(C)(C)C)c1 (stereo not given)	-5.27% and 5.89%
CCOC(=O)[C@]12Cc3ccccc3[C@H]1N(C1CCCCC1)C(=O)c1cc(OC)ccc12	79.1% (active)
CCC/C(=N\O)c1c[nH]c2ccccc12	-8.01%
CCC(=O)CC(c1ccc([N+](=O)[O-])cc1)c1c(O)c2ccccc2oc1=O (stereo not given)	4.29%
O=C(O)C1CSC(c2cccnc2)N1 (stereo not given)	-7.34%
CC(=O)OC1C2(CC3N4C(=O)C5(CO)SSC4(CC31O)C(=O)N5C)OC(C)C(C)(C)C2=O (stereo not given)	84.2% (active)
CCC(=O)c1ccc(OCC(=O)N2CCN(CC(=O)Nc3ccc(C)cc3)CC2)cc1	1.16%
COC1C(O)C(C)OC(OC2CCC3(C=O)C(CCC4C3CCC3(C)C(C5=CC(=O)OC5)CCC43O)C2)C1O (stereo not given)	74.4% (active)
O=c1[nH]c(CN2CC=C(c3ccccc3)CC2)nc2scc(-c3cccs3)c12	-10.4%
Cc1ccc(Cn2c(C)c3cnn(CC(=O)N4CCC5(CC4)OCCO5)c(=O)c3c2C)cc1	2.81%
CCCCCCCCCCCCn1ccc(=N)cc1	62.5% (active)
CCC1(CC(C)c2ccccc2)C(=O)NC(=O)NC1=O (stereo not given)	-15.1%

Compound	inhibition (viability loss, TRAIL sensitization)
COc1cccc(-c2nc3ccc(N4CCN(C)CC4)cc3[nH]2)c1	86.3% (active)
OC(Cn1c2ccccc2c2ccccc21)C[n+]1ccccc1 (stereo not given)	-9.29%
COc1ccccc1CN1CCN(C(=O)Cc2ccccc2)CC1	-10.1%
C=CCN1C(=O)NC(=O)/C(=C/c2ccc(OCC(=O)Nc3ccc(C)cc3)cc2)C1=O	6.1%
O=Cc1cn(Cc2ccc(F)cc2Cl)c2ccccc12	17.7%
CN1CCc2cc3c(cc2[C@H]1[C@@H]1OC(=O)c2c1ccc1c2OCO1)OCO3	-20.1%
C=Cn1ccnc1P(=S)(c1cc(N(CC)CC)ns1)c1nccn1C=C	-19.8%
Nc1ccc(Cc2ccc(N)c(Cl)c2)cc1Cl	2.29%
CNC(=O)O/N=C(\N)Cc1csc2ccccc12	-3.67%
C=C(C)C1(CCCC)C(=O)NC(=S)NC1=O	6.23%
C[C@]12CC[C@H](O)C[C@H]1CC[C@@H]1C2CC[C@]2(C)[C@@H](C3=CC(=O)OC3)[C@@H](O)C[C@]12O (stereo not given in full)	48.7%
CC(C)Nc1nc(Cl)nc(NC(C)C)n1	-4.77%
Cc1ncoc1C(=O)NCC1=C(c2cccc3ccccc23)C[C@@H]2CC[C@H]1N2Cc1ccco1	14.8%
COc1ccccc1N1CCN(C(CNC(=O)Oc2ccccc2)c2cccnc2)CC1 (stereo not given)	-5.13%
CNC(=O)O/N=C(\N)Cc1csc2ccc(Cl)cc12	70.7% (active)
COc1ccc(-n2c(O)c(C(C)=Nc3ccc4c(c3)CCC4)c(=O)[nH]c2=O)cc1	7.82%
CCN1CCN(Cc2cc(OC)c3c(c2)OCO3)CC1	3.55%
